tim10-1 inh = tim10-1 yeast growth inhibition. S. cerevisiae tim10-1 ts strain growth, BacTiter-Glo, 24 h. 330,000 tested, 2.2% active. inhibition, % at 20 µM;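 active = inhibition of at least 40%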;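 note: mutant grown at 25 °C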
PfHsp90 set2 = reduces growth (ATP signal) of yeast expressing P. falciparum Hsp90; 310,000 tested, 0.32% active; inhibition, % at 9.4 µM; S. cerevisiae expressing PfHsp90, BacTiter-Glo ATP, 48 h; yeast lacking PDR1 and PDR3 efflux regulators;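 active = every replicate shows inhibition above about 80%, whatever the replicate mean, limit read from the data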
TIM10 inh = inhibits growth of TIM10 yeast strain | S. cerevisiae TIM10 strain growth, BacTiter-Glo luminescence, 24 h | inhibition, % at 10 µM | 330,000 tested, 1.4% active;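 active = inhibition of 40% or more at the single tested concentration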;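 note: wild-type TIM10 isogenic control strain grown at permissive 25 °C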
tim23-1 inh = tim23-1 yeast growth inhibition. 330,000 tested, 1.3% active. inhibition, % at 20 µM. AID 463212. S. cerevisiae tim23-1 growth, BacTiter-Glo luminescence, 24 h;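 active = growth inhibition of the mutant yeast at or above 50%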;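 note: temperature-sensitive mutant grown at 25 °C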
SUMO Mot1 rescue = inhibitors of SUMOylation pathway: yeast Mot1-301 growth rescue; 320,000 tested, 1% active; S. cerevisiae Mot1-301 growth rescue, ATP luminescence, 38.5C; percent above DMSO median, 100 means doubled; growth rescue, % at 18.8 µM;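 active = every valid replicate shows activation above 250% relative to neutral control wells; inactive = the rest, any valid replicate at or below 250%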
Yeast Mot1 SUMO = yeast SUMO pathway inhibition in dose response | shares compounds with SUMO Mot1 rescue | S. cerevisiae Mot1-301 galactose growth, ATP luminescence, 24 h; -100 = growth of slx-deleted rescue strain | growth activity, percent, % at 42 µM | 2,300 tested, under 10 active;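 active = Signal drops as the depositor expects, and the fitted half-maximal dose is no more than ten times the top valid tested dose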;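 note: more negative values mean stronger growth rescue toward the control strain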
Each line names hits and unclear results; the compound was inactive in the other large screens (follow-up assays come after a bar, where shown). Hits are enriched below; roughly 4.4% of the tested compounds scored in any of these assays.

O=c1oc(-c2ccc(F)cc2)nc2ccsc12	none
O=C(Cc1cccc2ccccc12)N1CCN(c2ncccn2)CC1	none
CN(CC(=O)NCCc1ccc(S(N)(=O)=O)cc1)S(=O)(=O)c1ccc(Br)s1	none
COc1ccc(Nc2cc(NCCCO)c([N+](=O)[O-])c3nonc23)cc1	SUMO Mot1 rescue 382 | Yeast Mot1 SUMO inactive
COc1ccc(NS(=O)(=O)c2ccc(OCC(=O)N3CCOCC3)cc2)cc1Cl	SUMO Mot1 rescue active | Yeast Mot1 SUMO inactive
CC(=O)c1ccc(OCCCC(=O)n2nnc3ccccc32)cc1	none
CN1C(=S)SC2CS(=O)(=O)CC21C (centres undefined)	SUMO Mot1 rescue 517 | Yeast Mot1 SUMO inactive
CC(C)CCNc1cc(=O)n(C)c(=O)n1C	none
S=C(NCCc1c[nH]c2ccccc12)NC1CCCC1	none
COc1cc2ccccc2cc1C(=O)Nc1ccc(CN2CCOCC2)cc1	SUMO Mot1 rescue 394 | Yeast Mot1 SUMO inactive
O=c1c2c3c(sc2n2cnnc2n1-c1ccccc1)N(Cc1ccccc1)CCC3	SUMO Mot1 rescue 445 (no result: PfHsp90 set2) | Yeast Mot1 SUMO inactive
CC1=NN(c2ccc(C)cc2C)C(=O)C1C(c1ccccc1O)C1C(=O)N(c2ccc(C)cc2C)N=C1C (centres undefined)	none
COc1cccc(-c2c(C(=O)N/N=C/c3ccoc3)nnn2-c2nonc2N)c1	none
Cc1ccc(-c2nc(CS(=O)(=O)CC(=O)NC3CCCCC3C)c(C)o2)cc1 (centres undefined)	SUMO Mot1 rescue 699 | Yeast Mot1 SUMO inactive
Cc1cc(C(=O)Nc2ccccc2Cl)n(-c2ccccc2)n1	none
Cc1ccc(CN2CC(C(=O)N(C)CC(=O)Nc3cccc(F)c3)CC2=O)cc1 (centres undefined)	none
O=S(=O)(c1ccc(-c2n[nH]c(=S)o2)cc1)N1CCCCC1	none
CC(=NNC(=S)Nc1cccc(Cl)c1)c1ccccn1	PfHsp90 set2 124 (no result: tim10-1 inh, TIM10 inh, tim23-1 inh, SUMO Mot1 rescue)
C[C@H](CO)N1C[C@H](C)[C@@H](CN(C)S(C)(=O)=O)Oc2ccc(NC(=O)Cn3cnnn3)cc2C1=O	none
CC(=O)c1sc(NC(=O)C2CCN(C(=O)c3ccc(F)cc3)CC2)nc1-c1ccccc1	none (no result: SUMO Mot1 rescue)
COc1ccc(NS(=O)(=O)c2cccc(C(=O)NCCCn3ccnc3)c2)cc1	SUMO Mot1 rescue 452 | Yeast Mot1 SUMO inactive
COc1ccccc1C(=O)NCCC(=O)N(C)Cc1ccc(C)o1	none
Cc1ccc(S(=O)(=O)N2CCOCC2)cc1C(=O)NCc1ccccn1	none (no result: SUMO Mot1 rescue)
CN(C)c1ccc(/C=N\Nc2ccccn2)cc1	SUMO Mot1 rescue 458 | Yeast Mot1 SUMO inactive
O=C1NC(Cc2c[nH]c3ccccc23)C(=O)N1Cc1ccc(CN2C(=O)NC(Cc3c[nH]c4ccccc34)C2=O)cc1 (centres undefined)	SUMO Mot1 rescue 572 | Yeast Mot1 SUMO inactive
OCC1(Cc2cccc(Cl)c2)CCCN(Cc2ccc(F)c(F)c2)C1 (centres undefined)	SUMO Mot1 rescue 382 | Yeast Mot1 SUMO inactive
Cc1c(C(=O)NCC2COc3ccccc3O2)oc2ccc(S(=O)(=O)N3CC(C)CC(C)C3)cc12 (centres undefined)	none
CCc1nccn1S(=O)(=O)c1cc(OC)ccc1OC	SUMO Mot1 rescue 499 | Yeast Mot1 SUMO inactive
O=C(COC(=O)COc1ccccc1Cl)Nc1ccccc1OC(F)F	SUMO Mot1 rescue 578 (no result: PfHsp90 set2) | Yeast Mot1 SUMO inactive
COc1cc2cc(C)c3nnc(SCC(=O)Nc4cc(C)on4)n3c2cc1OC	SUMO Mot1 rescue 421 | Yeast Mot1 SUMO inactive
CCOC(=O)C1(CCOc2ccccc2)CCN(Cc2cccc(OC)c2O)CC1	SUMO Mot1 rescue 517 | Yeast Mot1 SUMO inactive
CCC1(c2ccccc2)NC(=O)N(CC(=O)N(C)CC(=O)Nc2ccc(F)c(F)c2F)C1=O (centres undefined)	SUMO Mot1 rescue 609 | Yeast Mot1 SUMO inactive
Cc1cc(C)cc(C(=O)NC(CC(N)=O)c2ccc(NCCN3CCOCC3)c([N+](=O)[O-])c2)c1 (centres undefined)	SUMO Mot1 rescue 644 | Yeast Mot1 SUMO inactive
CC1c2cc3c(cc2CCN1CC(=O)Nc1ccccc1)OCCCO3 (centres undefined)	SUMO Mot1 rescue 653 | Yeast Mot1 SUMO inactive
O=C(CSc1nnnn1C1CCCCC1)Nc1ccccc1F	none
CC1=C(C#N)S(=O)(=O)C(C#N)C(c2ccccc2)C1 (centres undefined)	SUMO Mot1 rescue 502 (no result: PfHsp90 set2) | Yeast Mot1 SUMO inactive
CN(C)/C=C/C(=O)/C=C/c1cn(-c2ncc(C(F)(F)F)cc2Cl)c2ccccc12	PfHsp90 set2 121
Cc1cc(Cl)ccc1C(=O)C1CCCN(C(=O)c2cncs2)C1 (centres undefined)	PfHsp90 set2 96
Cc1ccnc(NC(c2cccnc2)c2ccc3cccnc3c2O)c1 (centres undefined)	SUMO Mot1 rescue active | Yeast Mot1 SUMO inactive
CC(=O)NCCOc1cccc2ccccc12	none
COc1ccc(N2CCN(CNC(=O)c3ccccc3)CC2)cc1	none
CCC(=O)N1N=C(c2c(-c3ccccc3)c3cc(Cl)ccc3[nH]c2=O)CC1c1ccco1 (centres undefined)	none
C=CCn1c(=O)/c(=C/c2ccc(O)cc2)s/c1=C(/C#N)c1nnc2n1CCCCC2	none
C/C(=N/OC(=O)c1ccc(C)cc1)C(=O)c1ccc(Br)cc1	none
COC(=O)C(CC(C)C)NC(=O)CNC(=O)c1ccccc1C (centres undefined)	SUMO Mot1 rescue active | Yeast Mot1 SUMO inactive
CCCCOc1ccc(C(=O)NNC(=S)NC(=O)CC)cc1	PfHsp90 set2 106 (no result: tim10-1 inh, TIM10 inh, tim23-1 inh)
CC(C)c1nc2c(s1)CCc1onc(-c3cccc([N+](=O)[O-])c3)c1-2	none
NC(=O)CN1CCOCCN(CC(N)=O)CCOCC1	SUMO Mot1 rescue 410 (no result: PfHsp90 set2) | Yeast Mot1 SUMO inactive
CC1=NN(c2ccccc2)C(=O)/C1=C\c1c(C)[nH]n(-c2ccccc2)c1=O	none
COc1ccc(CCC(=O)Nc2ccc3c(c2)OCO3)cc1	SUMO Mot1 rescue 563 | Yeast Mot1 SUMO inactive
C/C(CCc1ccccc1)=N\NC(=S)NCCc1ccccc1	none
CCNc1nc(NCC)nc(SCCOC(=O)Nc2ccccc2)n1	SUMO Mot1 rescue active | Yeast Mot1 SUMO inactive
Cc1ccccc1Nc1c([N+](=O)[O-])ccc2c1=NC1(CCCCC1)N=2	SUMO Mot1 rescue 768 | Yeast Mot1 SUMO inactive
CCOC(=O)c1cc([N+](=O)[O-])c([N+](=O)[O-])cc1NC(C)=O	PfHsp90 set2 100, SUMO Mot1 rescue 487 (no result: tim10-1 inh, TIM10 inh, tim23-1 inh) | Yeast Mot1 SUMO inactive
CCCOc1ccc(-c2nc(OCC)c3ccccc3n2)cc1	none
CCOC(=O)c1sc(N/N=C/c2ccc(N(C)C)cc2)nc1C	SUMO Mot1 rescue active | Yeast Mot1 SUMO inactive
COc1cc(/C=C2\SC(=S)N(NS(=O)(=O)c3ccccc3)C2=O)cc(OC)c1OC	none
Cc1ccc(S(=O)(=O)NC2CC3CCC2C3)cc1 (centres undefined)	none (no result: PfHsp90 set2)
